Hits are enriched below; roughly 11% of the tested compounds scored in any of these assays.
BAZ2B inh: qHTS Assay for Inhibitors of BAZ2B | Bromodomain adjacent to zinc finger domain protein 2B (Homo sapiens), Q9UIF8 | AlphaScreen BAZ2B-H3K14Ac peptide displacement | Potency, µM (series often up to 114 µM), usual class: inhibitors | hit rate 4.4% among 360,000 | AID 504333, 2011; further: nearly all actives have a fitted effect of over 60% in size
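AlphaScreen displacement: compounds (up to 110uM) incubated 30 min at room temperature with a preformed 50 nM BAZ2B/50 nM biotinylated H3K14Ac peptide complex in PBS pH 7.4 with Tween-20. Donor and acceptor beads at 10 ug/mL final added, 20 min light-protected before reading.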
HP1b chromo inh: HTS for Inhibitors of HP1-beta Chromodomain Interactions with Methylated Histone Tails; Chromobox protein homolog 1 (Homo sapiens), P83916; AlphaScreen HP1-beta / biotin-H3K9me3 peptide binding; Potency, µM (titrated, usually from 114 µM), actives largely listed as inhibitors; hit rate 0.56% among 390,000; AID 540317, 2011; further: nearly all actives have a fitted effect of over 70% in size
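AlphaScreen: HP1-beta (50 nM) preformed 30 min with biotin-H3(1-18)K9me3 peptide (50 nM) in PBS pH 7.4, 0.01% Tween-20. Compound added for 30 min at RT, then streptavidin donor/nickel chelate acceptor beads (10 ug/mL) for 30 min.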
PI5P4Ka inh: qHTS for Inhibitors of phosphatidylinositol 5-phosphate 4-kinase (PI5P4K) | hit rate 1.2% among 330,000 | PI5P4Kalpha enzyme, ADP-Glo luminescence, 60 min; stronger effect = lower value | max response, % | Phosphatidylinositol 5-phosphate 4-kinase type-2 alpha (Homo sapiens), P48426; active means max response of -50% or lower; inconclusive means between -30% and -50%; inactive means -30% or higher; further: value at the top dose of about 77 µM
Target sequence (P48426 whole entry, looked up): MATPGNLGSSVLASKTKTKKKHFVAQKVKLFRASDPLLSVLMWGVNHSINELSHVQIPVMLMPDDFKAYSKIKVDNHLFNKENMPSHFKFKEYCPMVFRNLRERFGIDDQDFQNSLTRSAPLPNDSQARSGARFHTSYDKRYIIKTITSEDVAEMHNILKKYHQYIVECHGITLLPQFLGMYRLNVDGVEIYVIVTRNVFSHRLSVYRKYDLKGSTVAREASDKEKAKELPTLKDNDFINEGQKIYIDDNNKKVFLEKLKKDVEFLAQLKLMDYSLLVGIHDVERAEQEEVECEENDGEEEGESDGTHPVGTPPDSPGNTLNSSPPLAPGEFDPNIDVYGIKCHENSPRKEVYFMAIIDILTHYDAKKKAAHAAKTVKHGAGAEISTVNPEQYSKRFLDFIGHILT
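qHTS, 1536-well: enzyme/substrate mix, compound by pin tool, 5 microM ATP final; RT 60 min; ADP-Glo reagents 1 (45 min) then 2 (30 min); luminescence.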
L3MBTL1 block: qHTS Assay for the Inhibitors of L3MBTL1; AlphaScreen L3MBTL1–H3K9me1 peptide binding; Potency, µM (top dose mostly 57.1 µM), hits mostly inhibitors; hit rate 0.66% among 230,000; AID 485360, 2010; further: nearly all actives have a fitted effect of over 60% in size
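AlphaScreen proximity signal between nickel-chelate acceptor and streptavidin donor beads (final 10 ug/mL) reports binding of 50 nM L3MBTL1 to 75 nM biotin-H3 K9me1 peptide; complex incubated with compounds 30 min at room temperature; cefsulodin titration as control.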
G9a block: qHTS Assay for Inhibitors of Histone Lysine Methyltransferase G9a; G9a H3K9 monomethylation, AlphaScreen, 2 h; Potency, µM (doses to about 102 µM), usual class: inhibitors; Histone-lysine N-methyltransferase EHMT2 (Homo sapiens), Q96KQ7; hit rate 8.8% among 350,000; further: nearly all actives have a fitted effect of over 75% in size
Target sequence (Q96KQ7 913-1193 limits assumed): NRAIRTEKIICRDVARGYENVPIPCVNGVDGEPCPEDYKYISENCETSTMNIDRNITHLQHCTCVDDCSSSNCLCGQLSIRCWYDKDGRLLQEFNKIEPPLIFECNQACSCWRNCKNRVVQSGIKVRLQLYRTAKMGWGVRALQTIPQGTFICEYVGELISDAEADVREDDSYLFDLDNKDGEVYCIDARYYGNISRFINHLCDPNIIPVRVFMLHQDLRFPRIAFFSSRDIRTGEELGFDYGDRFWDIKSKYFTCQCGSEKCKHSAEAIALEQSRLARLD
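AlphaScreen read-out: biotin-H3K9 peptide (500 nM) methylation by 20 nM enzyme with 20 uM SAM, 2 h at room temperature after 15 min compound preincubation; anti-monomethyl H3K9 antibody plus donor/acceptor beads, 10 min dark.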
JMJD2A Tudor inh: qHTS Assay for Inhibitors of JMJD2A-Tudor Domain | Potency, µM (top dose mostly 114 µM), most hits filed as inhibitors | hit rate 4.4% among 390,000 | Lysine-specific demethylase 4A (Homo sapiens), O75164 | AlphaScreen JMJD2A-Tudor / H3K4me3 peptide binding; further: nearly all actives have a fitted effect of over 50% in size
A number is an active result; [ ] = dose if it differs, or a comment. Unless noted, the call rests on the fitted dose curve; in most records, active means well fitted inhibition curve with a large enough effect; inconclusive means small, poorly fitted or top-dose-only effect; inactive means no such curve, though single readings can be large or run the other way.

For Cc1ccc(NC(=O)C(Cc2c[nH]c3ccccc23)NC(=O)OCC(C)C)cc1 (stereo not given) the results were BAZ2B inh inactive, HP1b chromo inh inactive, G9a block inactive and JMJD2A Tudor inh inactive.
For Cc1cc(F)ccc1NCc1ccncc1 the results were BAZ2B inh inactive, HP1b chromo inh inactive, L3MBTL1 block inactive, G9a block inactive and JMJD2A Tudor inh inactive.
Cn1cnc(S(=O)(=O)N2CCC(C(=O)Nc3ccc(F)cc3F)CC2)c1 was read as BAZ2B inh inactive, HP1b chromo inh inactive, G9a block inactive and JMJD2A Tudor inh inactive.
Cc1ccc(N2CCN(S(=O)(=O)c3nnc(NC(=O)c4cccc(F)c4)s3)CC2)cc1 was read as BAZ2B inh inactive, HP1b chromo inh inactive, G9a block inactive and JMJD2A Tudor inh inactive.
For Cc1ccc(CCNC(=O)CCCn2c(=O)c3cccn3c3ccc(F)cc32)cc1 the results were BAZ2B inh inactive, HP1b chromo inh inactive, G9a block inactive and JMJD2A Tudor inh inactive.
`N#CC(C#N)=C1c2cc(S(N)(=O)=O)ccc2-c2ccc(S(N)(=O)=O)cc21` gave BAZ2B inh inactive, HP1b chromo inh inactive, PI5P4Ka inh inactive, L3MBTL1 block inactive, G9a block 18µM and JMJD2A Tudor inh inactive.
Screening Cc1ccc2nc(COc3cccc(NC(=O)COc4ccc(F)cc4)c3)cc(=O)n2c1 returned BAZ2B inh inactive, HP1b chromo inh inactive, G9a block inactive and JMJD2A Tudor inh inactive.
Cc1n[nH]c(=O)c2c(NC(=O)CSc3nnc(-c4ccco4)n3C)oc(C)c12 was read as BAZ2B inh inactive, HP1b chromo inh inactive, PI5P4Ka inh inactive, L3MBTL1 block inactive, G9a block inconclusive and JMJD2A Tudor inh inactive.
Screening Cc1nc(CSc2nsc(/C=C/N(C)C)c2C#N)cs1 returned BAZ2B inh 40µM, HP1b chromo inh inconclusive, PI5P4Ka inh inconclusive, L3MBTL1 block inconclusive, G9a block 20µM and JMJD2A Tudor inh inconclusive.
`Cc1ccc(C(=O)N/C(=C\c2ccc(-c3ccccc3[N+](=O)[O-])o2)C(=O)NCCCN(C)C)cc1` gave BAZ2B inh inconclusive, HP1b chromo inh inactive, PI5P4Ka inh inactive, G9a block 50µM and JMJD2A Tudor inh inconclusive.
For CCCCN1C(=O)c2[nH]nc(-c3ccccc3O)c2C1c1ccc(C(C)(C)C)cc1 (stereo not given) the results were BAZ2B inh inactive, HP1b chromo inh inactive, G9a block inactive and JMJD2A Tudor inh inactive.
`Cc1ccccc1OCC(=O)NCC(=O)OCC(=O)c1ccc2c(c1)CCCC2` gave HP1b chromo inh inactive and JMJD2A Tudor inh inactive.
CCN(CC)S(=O)(=O)c1ccc2c(c1)nc(CCC(=O)O)n2C was read as BAZ2B inh inactive, HP1b chromo inh inactive, PI5P4Ka inh inactive, L3MBTL1 block inactive, G9a block 25µM and JMJD2A Tudor inh inactive[11.4 µM].
`CN(C)CCCN(C(=O)c1ccc(C(=O)c2ccccc2)cc1)c1nc2cc3c(cc2s1)OCO3` gave BAZ2B inh 44.7µM, HP1b chromo inh inconclusive, PI5P4Ka inh inactive, G9a block inconclusive and JMJD2A Tudor inh 50.1µM.
`Cc1ccccc1-n1c(-c2ccc3ccccc3n2)n[nH]c1=S` gave BAZ2B inh inactive, HP1b chromo inh inactive, PI5P4Ka inh inactive, L3MBTL1 block inactive, G9a block 14µM and JMJD2A Tudor inh inactive.
Screening CCOC(=O)C1=C(C)N=C2SC(C(=O)OC)=CC(=O)N2C1c1cccc(OC)c1 (stereo not given) returned BAZ2B inh inconclusive, HP1b chromo inh inactive, PI5P4Ka inh inactive, L3MBTL1 block inactive, G9a block inactive and JMJD2A Tudor inh inconclusive.
For COc1ccccc1/C=C1\SC(=S)N(CCC(=O)Nc2ccc(C(=O)O)c(O)c2)C1=O the results were BAZ2B inh 50µM, HP1b chromo inh inconclusive, PI5P4Ka inh inconclusive, G9a block 50µM and JMJD2A Tudor inh inconclusive.
Clc1ccc(CN2CCc3c([nH]c4ccccc34)C2)cc1Cl was read as BAZ2B inh 32µM, HP1b chromo inh inconclusive, PI5P4Ka inh inactive, G9a block 28µM and JMJD2A Tudor inh 16µM.
`Cc1cc(N2CCC(C(=O)Nc3ccc(Cl)cc3)CC2)n2nc(C)c(-c3ccc(Cl)cc3)c2n1` gave BAZ2B inh inactive, HP1b chromo inh inactive, G9a block inactive and JMJD2A Tudor inh inactive.
For CS(=O)(=O)C1=NSC2=NC(=O)/C(=C\c3cccn3-c3ccccc3Cl)C(=N)N21 the results were BAZ2B inh 50µM, HP1b chromo inh inactive, PI5P4Ka inh -95, L3MBTL1 block inactive, G9a block 50µM and JMJD2A Tudor inh inconclusive.
For NC(CSSCC(N)C(=O)O)C(=O)O (stereo not given) the results were G9a block inactive.
Screening CCc1ccc(NS(=O)(=O)c2c(-c3ccccc3)csc2C(=O)OC)cc1 returned BAZ2B inh inactive, HP1b chromo inh inactive, G9a block inactive and JMJD2A Tudor inh inactive.
`Cc1ccc(CN2CCNC(=O)C2CC(=O)NC2CCCCCC2)cc1` (stereo not given) gave BAZ2B inh inactive, HP1b chromo inh inactive, PI5P4Ka inh inactive, G9a block 56µM and JMJD2A Tudor inh inactive.
For O=C(Nc1ccccc1)N1CCC2(CC1)CCN(C(=O)c1ccncc1)CC2 the results were G9a block inactive[12.7 µM].
`Cc1ccc2[nH]c(=O)c(Cc3ccccc3)c(O)c2c1` gave BAZ2B inh inconclusive, HP1b chromo inh inactive, PI5P4Ka inh inactive, L3MBTL1 block inactive, G9a block 8.9µM and JMJD2A Tudor inh inactive[11.4 µM].
Screening O=C(NCCCn1ccnc1)C(=O)NCC(c1cccnc1)N1CCN(c2ccc(F)cc2)CC1 (stereo not given) returned BAZ2B inh 50µM, HP1b chromo inh inactive, PI5P4Ka inh inactive, L3MBTL1 block inactive, G9a block 50µM and JMJD2A Tudor inh inactive.
For S=c1nc(-c2ccco2)[nH][nH]1 the results were BAZ2B inh inconclusive, HP1b chromo inh inconclusive, PI5P4Ka inh inactive, G9a block 1.78µM and JMJD2A Tudor inh 7.08µM.
Screening CCOc1ccc(NC(=O)N(Cc2c[nH]c3ccccc23)C2CCCCCC2)cc1 returned HP1b chromo inh inactive, G9a block inactive and JMJD2A Tudor inh inactive.
COC(=O)[C@@]1(Cc2ccc(F)cc2)[C@H]2c3cc(C(=O)N4CCCC4)n(CCF)c3C[C@H]2CN1C(=O)c1ccccc1 was read as PI5P4Ka inh inactive.
